From PubChem
Hits are enriched below; roughly 1.3% of the tested compounds scored in any of these assays.
RAD52 inh = RAD52 DNA annealing inhibitors, primary screen, biochemical, FRET, single point, set 2. DNA repair protein RAD52 homolog (Homo sapiens), P43351. recombinant RAD52 DNA annealing, FRET fluorescence. inhibition, % at 18.7 µM. 0.46% of 360,000 active. AID 651710, 2012;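 active = every replicate showing at least 50% inhibition; inconclusive = mean inhibition at least 50% but not in every replicate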
PREPL inhibitor = PREPL enzyme inhibitors, primary screen, biochemical, fluorescence polarization | recombinant PREPL, fluorescence polarization activity-based probe | inhibition, % at 5.96 µM | 0.68% of 320,000 active; in the data active = inhibition above about 43%;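 note: 0% = enzyme with DMSO and 100% = wells lacking enzyme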
DNA FID counter = compounds displacing fluorescent DNA intercalator, primary screen, artefact control for HCV NS3 helicase inhibitor project, biochemical, FID fluorescence. DNA fluorescent intercalator displacement. inhibition, % at 7.9 µM. 0.17% of 290,000 active. AID 1845, 2009; in the data active = inhibition above about 37%;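 note: 0% = vehicle and 100% = reference compound; higher means more ethidium bromide displaced from hairpin DNA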
MIN6 prolif = inducers of MIN6 beta-cell proliferation, primary screen, ATP luminescence, uHTS | AID 2380, 2010 | proliferation, % at 10 µM | 0.29% of 330,000 active | MIN6 cells proliferation, ATPlite luminescence, 48 h; cells starved in 0.2% serum; 100% = growth in 10% serum;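 active = compounds whose signal lies at least 3.5 SD above the mean of all wells on their plate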;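 note: 0% = DMSO-treated cells in low-serum medium and 100% = 10% serum control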
UBC13 inh = UBC13 polyubiquitin chain formation inhibitors, primary screen, biochemical, TR-FRET, uHTS; inhibition, % at 20 µM; 0.47% of 330,000 active; in the data active = inhibition above about 45%, passing the limit was not always enough; inconclusive = no clear call, values can overlap the other calls
RAD54 branch = inhibitors of human RAD54 branch migration, primary screen, biochemical, fluorescence, single point | 0.14% of 360,000 active | RAD54 Holliday junction branch migration, FAM/BHQ fluorescence | inhibition, % at 10.4 µM | AID 602329, 2012 | DNA repair and recombination protein RAD54-like (Homo sapiens), Q92698;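 active = mean normalized replicate activity at least 40 and at least half of replicates scoring 40 or more; inconclusive = only one of the two criteria met; inactive = mean below 40 and under half of replicates reaching 40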;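 note: 0% = median of neutral control wells and 100% = median of positive control wells; inhibitors cause a drop in the FAM fluorescence signal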
DNA binder FP = DNA-binding compounds via dye displacement, dose response, artefact control for RAD52 inhibitor project, biochemical, fluorescence polarization, cherry-pick; 8% of 1,000 active; shares compounds with RAD52 inh; AID 652128, 2013; AC50, µM; Salmon sperm DNA/acridine orange FP displacement;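 active = fitted half-maximal concentration for signal loss at or below twice the highest dose tested, in every separate run, actives reach about 64 µM in these data; inconclusive = runs disagree, or flat partial signal loss, or poor fit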
An asterisk follows results filed as active; i = inactive; ? = inconclusive; nt = not tested or not shown; ! = a repeat was not active.

SMILES | RAD52 inh | PREPL inhibitor | DNA FID counter | MIN6 prolif | UBC13 inh | RAD54 branch | DNA binder FP
CCNC(=O)/C(C#N)=C/c1c(N2CCCCCC2)nc2c(C)cccn2c1=O | 95* | 2 | -39 | -3 | 8 | 3 | i
Cc1cccc(OCC(=O)Nc2ccc3c(c2)nc(CN2CCCCC2)n3C)c1 | 67* | 4 | 0 | -2 | 0 | nt | i
COC(=O)C1(N2C(=O)O[C@@H](Cc3ccccc3)[C@H]2/C=C/C2CC2)CCCC1 | -3 | nt | nt | nt | nt | nt | nt
COc1ccc(NC(=O)Nc2ccc3c(c2)C(=O)N([C@@H](C)CO)C[C@H](C)[C@H](CN(C)S(=O)(=O)c2ccc(Cl)cc2)OCCCC[C@@H](C)O3)cc1 | 24 | nt | nt | nt | nt | 1 | nt
O=C(CCn1nc(-c2ccc(Cl)cc2)ccc1=O)NCCCN1CCCCCC1 | 63* | 22 | 15 | 1 | 17 | -18 | i
Cc1cc(C)c2c(N)c3cccc(C)c3nc2n1 | 78* | 20 | 31 | nt | nt | nt | 32µM*
CN1CCc2cccc3c2[C@H]1Cc1ccc(O)c(O)c1-3 | 90*! | 20 | 13 | -6 | 4 | 32 | i
CN(C)CCCNc1nc2cc(-c3ccsc3)sc2c(=O)n1C | 52* | nt | nt | nt | nt | 32 | i
CO[C@@H]1CN(C)C(=O)c2cc(NS(=O)(=O)CC(F)(F)F)ccc2OC[C@@H](C)N(CC2CCCCC2)C[C@@H]1C | -3 | nt | nt | nt | nt | -6 | nt
Cc1cc2nc(N=C(N)N)nc(C)c2cc1C | 84* | nt | 33 | nt | nt | ? | i
N#CCCN(C(=O)COC(=O)COc1ccc(Cl)cc1)c1ccccc1 | -5 | 33 | -20 | 1 | 0 | nt | nt
CO[C@H]1CN(C)C(=O)c2cc(NC(=O)C3CCCCC3)ccc2OC[C@@H](C)N(Cc2cccnc2)C[C@@H]1C | 9 | nt | nt | nt | nt | -5 | nt
O=C(C[C@@H]1CC[C@@H]2[C@H](COC[C@H](O)CN2S(=O)(=O)c2ccc(Cl)cc2)O1)NCC1CCCCC1 | 17 | nt | nt | nt | nt | -6 | nt
CCn1c(=O)c(C(=O)CN(C)Cc2cccc(OC)c2OC)c(N)n(Cc2ccccc2)c1=O | nt | 9 | 21 | -3 | -4 | nt | nt
CN(C)CCCNc1nc2cc(-c3cnn(Cc4ccccc4)c3)sc2c(=O)n1C | 59* | nt | nt | nt | nt | 48 | i
COCC#Cc1ccc2c(c1)O[C@@H](CN(C)C(=O)CN(C)C)[C@@H](C)CN([C@@H](C)CO)S2(=O)=O | -19 | nt | nt | nt | nt | -4 | nt
C[C@@H]1CN([C@@H](C)CO)C(=O)c2cccc(NC(=O)Nc3ccc4c(c3)OCO4)c2O[C@@H]1CN(C)Cc1ccc(Oc2ccccc2)cc1 | 53 | nt | nt | nt | nt | 0 | i
O=C(C[n+]1ccccc1)N/N=C/c1ccco1 | 50* | 3 | 2 | -4 | 7 | nt | i
CCc1ccc2nc(N=C(N)N)nc(C)c2c1 | 51* | 9 | 7 | -6 | -2 | nt | i
CCc1nc2ccc(C(=O)Nc3cc(-c4ccccc4)ccc3OC)cn2c1N(CCN(C)C)CC1CC1 | 63* | nt | nt | nt | nt | 18 | i
CCCCCCCCCCCCCCCC[N+](C)(C)Cc1ccc(F)cc1 | 91* | nt | nt | nt | nt | nt | 26µM*
COc1ccc(/C=C2\Sc3ccc(C(=O)NCCN4CCCCCC4)cc3N(C)C2=O)cc1 | 56* | 38 | 17 | -5 | 26 | 6 | i
CCN(CC)CCCNC(=O)C1c2ccccc2C(=O)N(CCOC)C1c1ccc(F)cc1 (stereo not given) | -18 | 2 | 3 | 0 | -8 | nt | nt
Cc1cc(C)cc(NC(=O)Cn2cc3c(n2)CCCCC3)c1 | nt | -2 | -18 | 0 | -11 | nt | nt
COc1cccc(NC(=O)Nc2ccc3c(c2)C(=O)N(C)C[C@H](OC)[C@H](C)CN(CC2CC2)[C@H](C)CO3)c1 | 45 | nt | nt | nt | nt | -5 | nt
O=C(C[C@@H]1CC[C@@H](NC(=O)C2CC2)[C@@H](CO)O1)Nc1nccs1 | 7 | nt | nt | nt | nt | -12 | nt
